Values without a mark were called inactive.

What all share (test): log2 ratio of Biotin-Ahx-Ub-VS probe labelling (fragment/DMSO); higher = less target engagement (more negative = stronger competition), active = hit call of the paper (q ≤ 0.05, log2 ratio ≤ -1)
What all share (settings): compound concentration: 200 uM; treatment time: 3 h

In experiment [1] the target is T1, OTUD6B (UniProt Q8N6M0).
T1 sequence (whole entry): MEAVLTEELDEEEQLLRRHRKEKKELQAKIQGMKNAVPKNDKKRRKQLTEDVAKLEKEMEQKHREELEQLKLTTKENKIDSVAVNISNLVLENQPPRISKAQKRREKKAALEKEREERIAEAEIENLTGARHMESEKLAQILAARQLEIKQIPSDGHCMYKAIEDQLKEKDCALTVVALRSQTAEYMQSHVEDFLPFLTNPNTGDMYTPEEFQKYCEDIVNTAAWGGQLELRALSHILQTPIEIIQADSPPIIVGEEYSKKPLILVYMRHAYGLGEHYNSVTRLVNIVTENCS
The gist of the method: (§1)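 Triplicate samples of HEK293T lysate, 495 µg each, received fragment at 200 µM or vehicle for 3 h, followed by Biotin-Ahx-Ub-VS (0.5 µM final) for 1 h. After NeutrAvidin enrichment of labelled DUBs and LysC/trypsin digestion, peptides were run by diaPASEF LC-MS/MS. The values are average log2 fragment/vehicle ratios from global-median-normalised Spectronaut label-free quantities, tested by unpaired t-test on proteins having ≥2 unique peptides.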

The target of experiment [2] is T2, OTUD7B (UniProt Q6GQQ9).
T2 sequence (whole entry): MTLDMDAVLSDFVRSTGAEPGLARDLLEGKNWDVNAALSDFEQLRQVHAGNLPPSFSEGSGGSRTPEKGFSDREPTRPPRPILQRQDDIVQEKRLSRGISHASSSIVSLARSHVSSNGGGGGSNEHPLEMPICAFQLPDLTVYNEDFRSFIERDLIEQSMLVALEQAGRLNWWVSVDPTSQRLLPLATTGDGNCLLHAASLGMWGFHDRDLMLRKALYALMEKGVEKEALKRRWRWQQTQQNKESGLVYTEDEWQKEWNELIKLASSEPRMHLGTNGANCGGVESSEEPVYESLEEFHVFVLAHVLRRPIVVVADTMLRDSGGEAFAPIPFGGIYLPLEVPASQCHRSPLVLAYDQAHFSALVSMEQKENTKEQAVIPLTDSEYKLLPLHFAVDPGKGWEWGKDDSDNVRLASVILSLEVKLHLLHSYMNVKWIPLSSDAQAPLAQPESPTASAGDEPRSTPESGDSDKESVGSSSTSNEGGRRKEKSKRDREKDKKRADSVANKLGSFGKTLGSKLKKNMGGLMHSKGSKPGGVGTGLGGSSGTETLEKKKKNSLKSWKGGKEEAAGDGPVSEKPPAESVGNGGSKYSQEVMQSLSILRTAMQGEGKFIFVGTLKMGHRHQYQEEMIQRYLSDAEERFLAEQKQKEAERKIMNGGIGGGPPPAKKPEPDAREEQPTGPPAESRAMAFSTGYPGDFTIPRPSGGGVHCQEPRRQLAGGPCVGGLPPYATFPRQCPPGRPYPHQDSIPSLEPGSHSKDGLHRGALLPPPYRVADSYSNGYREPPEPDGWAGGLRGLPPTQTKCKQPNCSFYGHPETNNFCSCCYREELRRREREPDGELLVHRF
The gist of the method:
as §1

The target in experiment [3] is PRPF8 (UniProt Q6P2Q9). The method, boiled down: as §1
Experiment [4] concerns the target T3, PSMD7 (UniProt P51665).
T3 sequence (whole entry): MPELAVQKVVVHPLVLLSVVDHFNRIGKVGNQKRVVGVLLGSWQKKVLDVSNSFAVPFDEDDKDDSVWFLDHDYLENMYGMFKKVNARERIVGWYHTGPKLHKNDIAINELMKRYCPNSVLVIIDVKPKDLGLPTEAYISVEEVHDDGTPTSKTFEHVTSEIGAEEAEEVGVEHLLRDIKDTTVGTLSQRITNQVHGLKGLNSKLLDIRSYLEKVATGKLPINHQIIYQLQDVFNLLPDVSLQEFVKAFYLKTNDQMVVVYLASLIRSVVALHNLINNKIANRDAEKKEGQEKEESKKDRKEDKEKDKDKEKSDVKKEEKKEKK
The gist of the method: as §1

The target of experiment [5] is UCHL1 (UniProt P09936). The gist of the method: as §1
UCHL1, sequence (P09936 whole entry, looked up): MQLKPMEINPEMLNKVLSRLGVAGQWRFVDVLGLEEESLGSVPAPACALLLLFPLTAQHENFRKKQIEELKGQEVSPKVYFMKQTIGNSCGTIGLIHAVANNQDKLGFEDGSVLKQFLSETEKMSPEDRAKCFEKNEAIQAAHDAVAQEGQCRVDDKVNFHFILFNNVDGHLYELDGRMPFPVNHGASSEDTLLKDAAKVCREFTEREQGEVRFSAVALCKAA
For experiment [6], the target named is T4, UCHL3 (UniProt P15374).
T4 sequence (whole entry): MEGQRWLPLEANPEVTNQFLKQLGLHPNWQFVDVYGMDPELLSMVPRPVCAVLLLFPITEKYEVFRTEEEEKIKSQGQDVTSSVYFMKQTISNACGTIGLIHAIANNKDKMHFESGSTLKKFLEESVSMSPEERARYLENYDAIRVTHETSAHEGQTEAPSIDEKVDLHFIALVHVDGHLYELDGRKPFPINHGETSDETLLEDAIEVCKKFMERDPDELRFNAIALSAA
The gist of the method:
as §1

Experiment [7] concerns the target T5, UCHL5 (UniProt Q9Y5K5).
T5 sequence (whole entry): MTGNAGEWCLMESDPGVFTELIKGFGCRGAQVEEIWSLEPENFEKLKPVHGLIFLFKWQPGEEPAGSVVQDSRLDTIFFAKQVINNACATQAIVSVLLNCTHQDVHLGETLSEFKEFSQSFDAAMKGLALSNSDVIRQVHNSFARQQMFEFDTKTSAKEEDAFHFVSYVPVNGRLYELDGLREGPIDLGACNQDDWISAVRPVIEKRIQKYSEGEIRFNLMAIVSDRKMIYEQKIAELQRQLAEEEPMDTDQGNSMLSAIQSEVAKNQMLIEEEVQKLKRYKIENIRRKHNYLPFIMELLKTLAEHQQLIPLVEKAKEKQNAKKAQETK
The gist of the method:
as §1

For experiment [8], the target named is USP10 (UniProt Q14694). The gist of the method:
as §1

The target in experiment [9] is T6, USP15 (UniProt Q9Y4E8).
T6 sequence (whole entry): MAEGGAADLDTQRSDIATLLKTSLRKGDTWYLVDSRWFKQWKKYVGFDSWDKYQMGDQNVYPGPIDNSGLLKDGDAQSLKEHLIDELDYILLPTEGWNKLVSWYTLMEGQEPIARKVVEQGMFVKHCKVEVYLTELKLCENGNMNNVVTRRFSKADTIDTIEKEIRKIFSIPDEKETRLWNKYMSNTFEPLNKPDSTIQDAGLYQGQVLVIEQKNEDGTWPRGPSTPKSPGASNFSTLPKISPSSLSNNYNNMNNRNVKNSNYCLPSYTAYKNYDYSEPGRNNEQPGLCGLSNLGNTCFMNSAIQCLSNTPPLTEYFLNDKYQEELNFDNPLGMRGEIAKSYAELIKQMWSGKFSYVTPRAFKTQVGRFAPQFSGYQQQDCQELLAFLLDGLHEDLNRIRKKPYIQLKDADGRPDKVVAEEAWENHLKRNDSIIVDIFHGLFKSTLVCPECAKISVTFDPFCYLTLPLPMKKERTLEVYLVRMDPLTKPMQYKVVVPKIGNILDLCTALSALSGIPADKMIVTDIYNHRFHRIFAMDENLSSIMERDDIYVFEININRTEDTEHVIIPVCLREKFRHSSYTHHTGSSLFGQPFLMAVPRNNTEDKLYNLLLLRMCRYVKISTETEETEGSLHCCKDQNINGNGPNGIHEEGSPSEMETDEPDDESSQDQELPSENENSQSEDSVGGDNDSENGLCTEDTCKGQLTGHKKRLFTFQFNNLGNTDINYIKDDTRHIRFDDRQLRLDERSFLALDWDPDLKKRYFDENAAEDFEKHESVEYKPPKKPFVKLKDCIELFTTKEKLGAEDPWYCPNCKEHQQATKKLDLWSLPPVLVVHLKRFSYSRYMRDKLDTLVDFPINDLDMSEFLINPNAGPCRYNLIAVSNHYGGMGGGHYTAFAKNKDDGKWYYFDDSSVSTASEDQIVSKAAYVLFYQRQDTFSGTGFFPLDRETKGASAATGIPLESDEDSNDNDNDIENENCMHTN
The gist of the method:
as §1

For experiment [10], the target named is USP16 (UniProt Q9Y5T5). The method, boiled down:
as §1

USP10, sequence (Q14694 whole entry): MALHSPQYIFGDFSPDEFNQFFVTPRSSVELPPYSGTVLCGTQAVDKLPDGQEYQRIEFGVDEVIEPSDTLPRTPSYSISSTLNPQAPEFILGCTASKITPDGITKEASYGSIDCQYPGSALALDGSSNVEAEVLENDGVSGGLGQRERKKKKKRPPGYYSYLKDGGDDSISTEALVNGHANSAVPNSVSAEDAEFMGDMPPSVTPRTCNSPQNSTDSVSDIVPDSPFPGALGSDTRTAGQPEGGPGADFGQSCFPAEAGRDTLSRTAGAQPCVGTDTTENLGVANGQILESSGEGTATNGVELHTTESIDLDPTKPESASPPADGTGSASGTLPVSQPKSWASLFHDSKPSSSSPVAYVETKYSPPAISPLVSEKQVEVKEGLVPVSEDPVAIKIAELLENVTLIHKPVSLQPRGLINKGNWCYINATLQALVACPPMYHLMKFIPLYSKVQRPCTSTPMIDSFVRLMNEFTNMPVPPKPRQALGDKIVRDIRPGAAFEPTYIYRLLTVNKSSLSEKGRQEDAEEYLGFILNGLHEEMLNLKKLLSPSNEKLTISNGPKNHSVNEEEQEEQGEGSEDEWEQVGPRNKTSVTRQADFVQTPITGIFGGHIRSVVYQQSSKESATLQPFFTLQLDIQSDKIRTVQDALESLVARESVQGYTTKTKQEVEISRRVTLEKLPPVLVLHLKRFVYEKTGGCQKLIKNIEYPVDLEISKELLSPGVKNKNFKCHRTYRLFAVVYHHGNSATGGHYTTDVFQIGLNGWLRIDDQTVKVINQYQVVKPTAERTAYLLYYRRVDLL
USP16, sequence (Q9Y5T5 whole entry, looked up): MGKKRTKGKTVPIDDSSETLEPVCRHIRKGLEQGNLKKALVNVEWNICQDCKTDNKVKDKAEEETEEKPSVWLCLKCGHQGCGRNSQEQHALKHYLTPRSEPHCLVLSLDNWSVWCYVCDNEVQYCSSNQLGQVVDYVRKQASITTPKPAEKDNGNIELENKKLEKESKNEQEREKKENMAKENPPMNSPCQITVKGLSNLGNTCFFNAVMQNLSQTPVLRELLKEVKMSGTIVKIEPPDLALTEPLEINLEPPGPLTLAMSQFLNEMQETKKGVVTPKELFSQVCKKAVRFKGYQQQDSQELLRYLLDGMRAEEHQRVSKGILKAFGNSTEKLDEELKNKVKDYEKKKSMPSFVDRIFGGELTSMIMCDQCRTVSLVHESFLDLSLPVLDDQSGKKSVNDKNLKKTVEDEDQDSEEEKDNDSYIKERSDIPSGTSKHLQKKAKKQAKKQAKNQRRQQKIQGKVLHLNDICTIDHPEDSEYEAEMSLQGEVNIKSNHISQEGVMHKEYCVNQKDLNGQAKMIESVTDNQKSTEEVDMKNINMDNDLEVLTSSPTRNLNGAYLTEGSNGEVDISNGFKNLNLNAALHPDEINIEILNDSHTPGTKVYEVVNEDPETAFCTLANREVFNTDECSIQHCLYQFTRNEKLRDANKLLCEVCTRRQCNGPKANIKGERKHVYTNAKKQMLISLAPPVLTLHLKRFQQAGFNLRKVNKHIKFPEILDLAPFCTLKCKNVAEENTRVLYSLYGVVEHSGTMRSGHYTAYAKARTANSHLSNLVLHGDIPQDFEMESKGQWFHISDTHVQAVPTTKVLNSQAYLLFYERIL

As for `O=C(CCl)NC1CCCCNC1=O` (stereo not given), the “log2 ratio of Biotin-Ahx-Ub-VS probe labelling” value (“log2 ratio” for short) in experiment [1] was -0.522; in experiment [2], -0.212; in [3] it was -0.0633; in [4], -0.0971; in experiment [5], -1.46 (active); in experiment [6], 0.241. For the same molecule, the “log2 ratio” value in [7] is -0.137; in [8] it was -0.269; in experiment [9], -0.252; in experiment [10] it was -0.792.
`CCN(C(=O)CCl)C1CCCCC1`: the “log2 ratio” value in experiment [1] was -0.00402; in [2] it was -0.011; in experiment [3], -0.0683; in experiment [4], 0.00413; in experiment [5], -0.999; in [6], 0.576. The “log2 ratio” value is 0.0144 in experiment [7], -0.185 in experiment [8], -0.0855 in experiment [9] and 0.0695 in experiment [10].
For the molecule `O=C(CCl)NCc1cccc(N2CCCC2=O)c1`, the “log2 ratio” value in experiment [1] was 0.058; in [2] it was -0.585; in experiment [3], -0.0281; in experiment [4] it was -0.0566; in experiment [5], -0.979; in experiment [6], 0.302. Also, the “log2 ratio” value in [7] was -0.112; in experiment [8], 0.0755; in [9], 0.049; in [10], -1 (active).
In the case of `NS(=O)(=O)c1ccc(Cl)c(NC(=O)CCl)c1`, the “log2 ratio” value in experiment [1] is -0.573; in experiment [2] it was -1.63 (active); in experiment [3], -0.153; in [4] it was -0.125; in experiment [5] it was -1.51 (active); in [6], 0.209. Further, the “log2 ratio” value is -0.489 in experiment [7], -0.299 in experiment [8], -0.166 in [9] and 0.0198 in experiment [10].
On to `O=C(CCl)NCc1ccc(N2CCOCC2)nc1`, for which the “log2 ratio” value is -0.139 in experiment [1]; -0.502 in experiment [2]; -0.0538 in experiment [3]; -0.249 in experiment [4]; -1.45 (active) in experiment [5]; 0.0731 in [6]. Also, the “log2 ratio” value in experiment [7] is -0.235; in experiment [8], -0.0833; in experiment [9], -0.285; in experiment [10] it was -0.342.
In the case of `O=C(CCl)N1c2ccccc2NC(=O)C12CCCC2`, the “log2 ratio” value in experiment [1] was -0.0738; in experiment [2] it was -0.0903; in [3], -0.16; in experiment [4], 0.0949; in [5], -0.493; in [6] it was 0.749. The “log2 ratio” value in experiment [7] is -0.148; in experiment [8], -0.393; in experiment [9], 0.113; in [10] it was 0.103.
Take `CN(CCc1ncc(Br)cn1)C(=O)CCl.Cl`: the “log2 ratio” value in experiment [1] was -0.311; in [2], -1.39 (active); in [3], -0.0479; in experiment [4] it was -0.205; in experiment [5], -1.55 (active); in experiment [6], 0.504. The “log2 ratio” value in [7] is -0.318; in experiment [8], -0.276; in [9], -0.463; in experiment [10], -0.32.

The values above are taken from the supplement of paper PMC11732987, “Enantioselective OTUD7B fragment discovery through chemoproteomics screening and high-throughput optimisation” (Communications Chemistry, 2025).
